According to ChEMBL document CHEMBL3988442, “University of Dundee, Small-Polar-MMV Screening Library” (2021):
In all, about 48,000 compounds went through this assay and about 13,000 (27%) showed an effect of 50% or more. The list shows a part of the results.

What follows are compounds tested on Wolbachia pipientis (assay: Anti-Wolbachia Cell-Based Screen). Conditions: 5 µM.
Type: functional
Set-up: scale not given: in the data most compounds retested in dose-response had high values

Row | Structure (SMILES) | Percent Effect [%]
1 | Cn1cncc1CNC1CC2(CCN(CC3CC3)CC2)c2ccccc21.O=C(O)C(F)(F)F.O=C(O)C(F)(F)F (stereo not drawn) | -10.77
2 | O=C(c1ccc(C2CCCO2)s1)N1CCOCC1 (stereo not drawn) | 12.38
3 | Nc1nc(CCCNC(=O)c2ccccc2C2CCNC2)cs1 (stereo not drawn) | 16.63
4 | Cc1nn(C)c(N2CCOCC2)c1CNCc1ccnn1C | 142.8
5 | CCn1ncnc1C(C)NC(=O)C1CCN(C2CCCCC2)CC1 (stereo not drawn) | -9.983
6 | COc1ccccc1C(C)CC(=O)N1CC[C@H](O)C1 (stereo partly drawn) | 18.86
7 | O=C(c1cccc(CNS(=O)(=O)c2ccccc2F)c1)N1CCCC1 | 1.767
8 | O=C(NC1CCS(=O)(=O)C1)c1cn(C2CC2)c(=O)c2ccccc12 (stereo not drawn) | 92.4
9 | CN1CCN(Cc2noc(CC3CCc4ccccc43)n2)CC1 (stereo not drawn) | 3.539
10 | CC(=O)N1CCN([C@@H]2CCC[C@@H](NC(=O)c3cccnc3)[C@H]2O)CC1 | 122.9
11 | O=C(c1cccnc1)N1CCOC(c2ccc(-c3cncnc3)cn2)C1 (stereo not drawn) | 91.28
12 | Cc1c(C(C)NCc2cnn(C)c2)cnn1-c1ccccc1 (stereo not drawn) | 2.501
13 | CC(=O)Nc1cnc(Oc2ccccc2F)nc1 | -1.763
14 | COc1cccc(CN2CCc3nc(C(=O)NCC(C)C)sc3CC2)c1.O=C(O)C(F)(F)F | 3.655
15 | Cc1cc2c(=O)n3c(nc2s1)CCN(Cc1cncn1C)CC3.Cl | 111.2
16 | O=C(O)C(c1ccc2c(c1)OCCO2)N1CCCC1 (stereo not drawn) | 10.75
17 | CCn1c(CC2CCN(C(=O)C3CNCCO3)CC2)nn(C)c1=O (stereo not drawn) | -6.283
18 | CCCC(NC(=O)c1cc(C)n(C2CC2)c1C)c1nnn[nH]1 (stereo not drawn) | 4.085
19 | Cc1nc(N(C)C/C=C/c2ccccc2)c2cnn(C)c2n1 | 1.614
20 | CCc1nc(CN(C)C2CCN(CCCOc3ccccc3)C2)no1 (stereo not drawn) | 76.47
21 | N#CCCN(Cc1cccnc1)C(=O)c1ccc(OCC2CC2)cc1 | -3.781
22 | CCN1CCN(c2ccc(C(=O)NCc3cc(C)no3)cc2F)CC1 | -18.85
23 | COC(=O)C1=NOC(Cc2cc(OC)c3c(c2)OCO3)C1 (stereo not drawn) | 94.65

Row | Structure (SMILES) | Percent Effect [%]
24 | CCC(=O)N(CC)CCc1nccs1 | -20.38
25 | CCc1nc(CN2CCCN(c3ncnc4ccsc34)CC2)no1 | -84.77
26 | Cc1cc(CNc2ccnn2CC(C)C)ccc1-n1cncn1 | -23.25
27 | CCCS(=O)(=O)N1CCOC2(COCCN(C(C)=O)C2)C1 (stereo not drawn) | -8.657
28 | Cc1csc(CCNC(=O)c2cc3c(nc2O)CCC(C)C3)n1 (stereo not drawn) | -7.199
29 | COc1nn(C)cc1C(=O)N1CCC(C)CC1 | 127.9
30 | CCN1CCN(S(=O)(=O)c2ncn(C)c2Cl)CC1 | 25.01
31 | CSc1nc(C2CC2)nc(C)c1C(=O)NCc1cc(C)on1 | -0.6929
32 | Fc1cnc(N2CCc3nnc(COc4ccccn4)n3CC2)nc1.O=C(O)C(F)(F)F | 2.887
33 | O=C(NC[C@@H]1CCCO1)c1cccnc1N1CCCC1c1ccccc1 (stereo partly drawn) | 120.1
34 | CC1CCCN(C(=O)CCNS(=O)(=O)c2cccnc2)C1 (stereo not drawn) | 5.119
35 | CCc1cccc(OCC(=O)N2CCCC(n3cncn3)C2)c1 (stereo not drawn) | 9.617
36 | CCCN1CCC(NCc2cccc(CN3CCOC(C)C3)c2)CC1 (stereo not drawn) | 27.7
37 | CCc1cnc(N2C[C@@H]3[C@@H](C(=O)NCC(C)C)CCS(=O)(=O)[C@@H]3C2)nc1 | -5.453
38 | O=C(c1ccc(Cl)cc1)N1CCC(N2CCCOC2=O)CC1 | 100
39 | Cc1ccc(CNCC2CCc3nnc(C(C)C)n3C2)s1 (stereo not drawn) | -11.01
40 | Cc1ccc(S(=O)(=O)NCC(C)C#N)cc1Br (stereo not drawn) | -32.7
41 | O=C(Cc1ccsc1)N1CCC2(CCCN(CC3CCOCC3)C2)C1 (stereo not drawn) | -0.5355
42 | CN1CC(=O)N(c2ccccc2)CC12CCN(C(=O)c1cnccn1)C2.O=C(O)C(F)(F)F (stereo not drawn) | 102.5
43 | Cn1nc(CNC(=O)NCc2ccc(Cl)cc2)c2c1CCOC2 | -8.693
44 | CC(C)NC(=O)C1CCc2nnc(C(C)(C)C)n21 (stereo not drawn) | 100.1
45 | Cc1ccc(N2CCC3(CCCN(C(=O)c4cccnc4)C3)C2)nn1.O=C(O)C(F)(F)F (stereo not drawn) | -9.172
46 | CCCN(C(=O)c1cnccn1)c1nc2c(s1)CCc1c-2cnn1C | 84.76

Row | Structure (SMILES) | Percent Effect [%]
47 | COc1ccc(F)cc1CSCC(=O)N(C)CCC#N | -1.773
48 | c1cnc(-c2nc(CN3CCn4c(nnc4C4CC4)C3)cs2)nc1 | 13.95
49 | O=C1CN(C(=O)OCc2ccccc2)CC(O)CN1Cc1ccco1 (stereo not drawn) | 93.23
50 | Cn1cc(CN2CCC3(CC(=O)N(c4ccc5c(c4)OCO5)C3)C2)cn1.O=C(O)C(F)(F)F (stereo not drawn) | -18.04
51 | CC(=O)c1ccc(N2CCC3(CCC(=O)N(CCCO)C3)CC2)nc1 | -7.997
52 | O=C1CCC2(CCN(Cc3cc(F)cc(F)c3)CC2)CN1CCO | -11.07
53 | CN(C)c1ccc(CC(=O)N[C@@H]2CCNC[C@H]2O)cc1 | -6.485
54 | CCOCC1CN(C(=O)c2ccncn2)Cc2cnn(C)c21.O=C(O)C(F)(F)F (stereo not drawn) | -8.665
55 | CCc1ccccc1NC(=O)N1CCn2cnc(COC)c2C1 | 1.009
56 | CC(C)C(=O)N1CCOC2(COCCN(c3ncccn3)C2)C1 (stereo not drawn) | 1.497
57 | CN1C(=O)C2(CCN(C(=O)c3cccnc3)CC2)c2cccc(F)c21 | 5.447
58 | c1ccc2sc(N3CCOC(Cn4cccn4)C3)nc2c1 (stereo not drawn) | 4.7
59 | Cc1cc(OCC(=O)N2CCCC(c3ccn[nH]3)C2)no1 (stereo not drawn) | 1.786
60 | COCCC(=O)N1CCCC1c1nc(C)c2c(n1)N(C)C(=O)CC2 (stereo not drawn) | 147.7
61 | O=C(c1cc(Cl)ccc1OC1CCN(C2CCCC2)CC1)N1CCCO1 | -1.079
62 | Cn1cnnc1C1CCCN(C(=O)c2cc3ccccc3[nH]2)C1 (stereo not drawn) | 124.8
63 | Cc1nc(C)n(CC2CCCN(CCC(=O)N3CCOCC3)C2)n1 (stereo not drawn) | 132.9
64 | CCOCCN1CCN(c2ncccc2C#N)CC1CC (stereo not drawn) | 98.03
65 | Fc1ccc2[nH]c(C3CCCN3CCc3ccccn3)nc2c1 (stereo not drawn) | 17.03
66 | COC(=O)c1cc(C(=O)N2CCc3ccc(F)cc3C2C)ccn1 (stereo not drawn) | -4.117
67 | CC(NC(=O)CCOc1ccccc1Cl)c1nnc2n1CCC2 (stereo not drawn) | 1.83
68 | CCCN1CCN(C(=O)c2cccc3cccnc23)[C@H]2CS(=O)(=O)C[C@H]21 | -6.939
